Several values for one entry are separate records, joined by “and”; a condition that tells them apart may be missing. Equal values may be shown once. Records with an inconclusive call do not appear. Entries that show only a call come without a potency. Where a structure was tested more than once in an assay, its records may differ in their call. Activity calls are given as the source filed them. The call rests on the fitted dose curve; in most records, active means well fitted curve in the direction sought with a large enough effect in the repeat runs; inconclusive means weak or mixed curves; inactive means no such curve, though single readings can be large; an effect the other way counts as inactive or inconclusive.
Tests used:
[1] = A CellTox Green Cytotoxicity Assay to monitor cytotoxicity in HepG2 cells - 0 hour (AID 1224882); further: nearly all actives have a fitted effect of over 35% in size
Method in brief: (§1)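 Nonlytic assay: viable cells exclude the dye, so fluorescence scales with cell death. HepG2 at 600 cells/well, compounds added after 5 h, signal read across 40 h.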

[2] = A CellTox Green Cytotoxicity Assay to monitor cytotoxicity in HepG2 cells - 32 hour (AID 1224883); further: nearly all actives have a fitted effect of over 50% in size; further: potency means the concentration at half of the fitted maximal effect
Method in brief: as §1

[3] = A CellTox Green Cytotoxicity Assay to monitor cytotoxicity in HEK293 cells - 8 hour (AID 1224884); further: nearly all actives have a fitted effect of over 35% in size; further: potency means the concentration at half of the fitted maximal effect
Method in brief: (§2)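 Seeding of HEK293 cells together with cytotoxicity dye preceded a 5 h incubation at 37 C/5% CO2. Test compounds in DMSO were then added and fluorescence monitored across 40 h.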

[4] = qHTS RealTime-Glo MT Cell Viability Assay in HEK293 cells - 24 hour (AID 1224886); further: nearly all actives have a fitted effect of over 50% in size; further: potency means the concentration at half of the fitted maximal effect
Method in brief: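 Assay medium contained NanoLuc luciferase plus cell-permeant prosubstrate, added with HEK293 cells at 600 cells/well. After 5 h at 37 C/5% CO2 compounds were added; plates stayed at 37 C for 40 h with serial luminescence reads.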

[5] = qHTS RealTime-Glo MT Cell Viability Assay in HEK293 cells - 8 hour (AID 1224887); further: nearly all actives have a fitted effect of over 50% in size; further: potency means the concentration at half of the fitted maximal effect
Method in brief: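 Tox21 screen in HEK293 using RealTime-Glo MT chemistry, with cells and reagent co-dispensed. Luminescence proportional to viable cell number was captured at intervals during 40 h compound exposure at 37 C.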

[6] = A CellTox Green Cytotoxicity Assay to monitor cytotoxicity in HEK293 cells - 16 hour (AID 1224888); further: nearly all actives have a fitted effect of over 35% in size
Method in brief: as §2

[7] = qHTS RealTime-Glo MT Cell Viability Assay in HepG2 cells - 0 hour (AID 1224889); further: nearly all actives have a fitted effect of over 50% in size
Method in brief: (§3)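 qHTS, HepG2, 600 cells/well, RealTime-Glo (NanoLuc + prosubstrate) added with cells; 5 h preincubation; DMSO compound addition; 37 C; luminescence at 0/8/16/24/32/40 h.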

[8] = A CellTox Green Cytotoxicity Assay to monitor cytotoxicity in HepG2 cells - 8 hour (AID 1224890); further: nearly all actives have a fitted effect of over 45% in size; further: potency means the concentration at half of the fitted maximal effect
Method in brief: as §1

[9] = qHTS assay to identify small molecule antagonists of the estrogen receptor alpha (ER-alpha) signaling pathway using the BG1 cell line in the presence of 0.1 nM 17-beta-estradiol - cell viability counter screen (AID 1259241); further: nearly all actives have a fitted effect of over 40% in size; further: potency means the concentration at half of the fitted maximal effect
Method in brief: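 VM7Luc4E2, 4,000 cells/well, phenol red-free medium + 10% charcoal-stripped FBS; 24 hr plating; cpd + 0.1 nM E2 final, 22 hr 37C/5% CO2; CellTiter-Fluor 30 min, fluorescence.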

[10] = qHTS RealTime-Glo MT Cell Viability Assay in HepG2 cells - 16 hour (AID 1224885); further: nearly all actives have a fitted effect of over 50% in size; further: potency means the concentration at half of the fitted maximal effect
Method in brief: as §3

SMILES | Potency [1] | Potency [2] | Potency [3] | Potency [4] | Potency [5] | Potency [6] | Potency [7] | Potency [8] | Potency [9] | Potency [10]
CCCCC/C(C=O)=C\c1ccccc1 | inactive | inactive | inactive | inactive | inactive | inactive | inactive | inactive | inactive | 
COc1ccc(C(=O)c2ccccc2)c(O)c1 |  | inactive | inactive | inactive and 12.3 µM (active) |  | inactive | inactive | inactive | inactive | inactive
O=C(O)CN(CC(=O)O)CC(=O)O |  | inactive | inactive | inactive |  | inactive | inactive | inactive | inactive | inactive
COC(=O)c1ccc(O)cc1 | inactive | inactive | inactive |  |  | inactive |  | inactive | inactive | 
Cc1c(N(C)C)c(=O)n(-c2ccccc2)n1C | inactive | inactive | inactive | inactive |  | inactive | inactive | inactive | inactive | 
NC(=O)N1c2ccccc2C=Cc2ccccc21 | inactive | inactive | inactive |  |  | inactive | inactive | inactive | inactive | 
N[C@@H](Cc1c[nH]c2ccccc12)C(=O)O | inactive | inactive | inactive |  | inactive | inactive | inactive | inactive | inactive | 
CCCCCCCCOc1ccc(C(=O)c2ccccc2)c(O)c1 | inactive | inactive | inactive | inactive |  | inactive | inactive | inactive | inactive | 
Cc1cnc(NC(=O)C2=C(O)c3ccccc3S(=O)(=O)N2C)s1 | inactive | inactive | inactive | inactive | inactive | inactive | inactive | inactive | inactive | 
CCCCOC(=O)CCCCCCCCC(=O)OCCCC | inactive | inactive | inactive |  |  | inactive | inactive | inactive | inactive | 
OC[C@@H](O)[C@@H](O)[C@H](O)[C@H](O)CO |  | inactive | inactive | inactive |  | inactive | inactive | inactive | inactive | inactive
CCCCCCCCCCCCCC(=O)OC(C)C | inactive | inactive | inactive | inactive and 3.47 µM (active) |  | inactive | inactive | inactive | inactive | 
O=[N+]([O-])c1ccc(O)cc1 | inactive | inactive | inactive | inactive |  | inactive | inactive | inactive | 56.6 µM (active) | 
COc1cc(C=O)ccc1O | inactive | inactive | inactive | inactive |  | inactive | inactive | inactive | inactive | 
NC(=O)OCC(COC(N)=O)c1ccccc1 | inactive | inactive | inactive | inactive |  | inactive | inactive | inactive | inactive | 
C/C=C/c1ccc(O)c(OC)c1 |  | inactive | inactive | inactive |  | inactive | inactive | inactive | inactive | inactive
CO[C@H]1C=CO[C@@]2(C)Oc3c(C)c(O)c4c(O)c(c(/C=N/N5CCN(C)CC5)c(O)c4c3C2=O)NC(=O)/C(C)=C\C=C[C@H](C)[C@H](O)[C@@H](C)[C@@H](O)[C@@H](C)[C@H](OC(C)=O)[C@@H]1C |  | inactive | inactive | 12.4 µM (active) and 4.42 µM (active) and 21.3 µM (active) | 2.77 µM (active) and 988 nM (active) and 10.7 µM (active) | inactive | inactive | inactive | 27.4 µM (active) and 19.6 µM (active) and 13.3 µM (active) | 12.4 µM (active)
CC(=O)CCC(C)C |  | inactive and 38.9 µM (active) | inactive and 38.9 µM (active) | inactive | inactive |  | inactive | inactive and 43.6 µM (active) | inactive | inactive
Cc1cccc2ccccc12 |  | inactive | inactive |  | inactive | inactive | inactive | inactive | inactive | 
C=CCOC(=O)CC(C)C |  | inactive | inactive |  | inactive | inactive | inactive | inactive | inactive | 
CC(=O)OC/C=C(C)/C=C/C=C(C)/C=C/C1=C(C)CCCC1(C)C |  | inactive | inactive |  | inactive | inactive | inactive | inactive | inactive | 
COC(=O)C1CCC(C(=O)OC)CC1 (centres undefined) |  | inactive | inactive |  |  | inactive | inactive | inactive | inactive | inactive
COC(=O)c1ccc(C=O)cc1 |  | inactive | inactive | inactive | inactive | inactive | inactive | inactive | inactive | 

From PubChem BioAssay (Tox21)
